{
  "source": "paper PMC5540273",
  "about": "(PLoS ONE, 2017);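 note: KINOMEscan kinase panel screen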",
  "data": [
    {"tested_on": "T1, DCAMKL3", "T1 construct": "gene DCLK3", "conditions": "concentration: 1 μM, replicates: in singlicate; n = 1", "units": {"%Inh": "%"}, "values": [
      {"smiles": "CCc1nc(-c2cccc(C)c2)c(-c2ccncc2)s1", "%Inh": 4},
      {"smiles": "COc1cc(OC)cc(-c2cc3cnc(N)nc3nc2NC(=O)NC(C)(C)C)c1", "%Inh": 0},
      {"smiles": "Nc1ncnc2c1ncn2-c1cccc(F)c1", "note": "[SKF-97560]", "%Inh": 0},
      {"smiles": "COc1cc2ncn(-c3cc(OCc4ccncc4)c(C(N)=O)s3)c2cc1OC", "note": "[GSK336313]", "%Inh": 55},
      {"smiles": "Fc1cccc(CSc2nnc(-c3ccc4c(c3)CCO4)o2)c1", "%Inh": 0},
      {"smiles": "CCC(=O)c1c(-c2ccccc2)c2cc(Cl)ccc2c(=O)n1Cc1cc(S(C)(=O)=O)n(CCC(C)(C)O)n1", "%Inh": 21},
      {"smiles": "CCn1c(-c2ccoc2)nc2cnccc21", "note": "[SB-733887]", "%Inh": 0},
      {"smiles": "CCc1ccc(-c2ccc3c(c2)-c2nn(C)cc2S(=O)(=O)N3C)cc1", "%Inh": 0},
      {"smiles": "COc1ccc(-c2coc3ccc(-c4nnc(SCc5cccc(C#N)c5)o4)cc23)cc1", "%Inh": 0},
      {"smiles": "COC(=O)c1c(-c2ccccc2)c2cc(C)ccc2c(=O)n1Cc1ccccc1", "%Inh": 0},
      {"smiles": "Cl.NS(=O)(=O)c1cccc(Nc2cc(-c3ccc(F)cc3)n[nH]2)c1", "note": "[GW824645]", "%Inh": 0},
      {"smiles": "COC(=O)c1c(-c2ccccc2)c2cc(Br)ccc2c(=O)n1Cc1ccc(NC(=O)CCC(=O)O)cc1", "%Inh": 0},
      {"smiles": "COc1ccc(CNC(=O)NC2CCN(c3ccnc(Nc4ccc(F)cc4)n3)C2)cc1", "note": "(centres unmarked) [GSK1379706]", "%Inh": 2},
      {"smiles": "CCS(=O)(=O)c1ccc(OC)c(Nc2ncc(-c3ccc(F)cc3)o2)c1.Cl", "note": "[GW591947]", "%Inh": 6},
      {"smiles": "Cc1nn2c(=O)cc(N3CCOCC3)nc2n1Cc1cccc(Cl)c1Cl", "note": "[GSK2342769]", "%Inh": 7},
      {"smiles": "CCS(=O)c1ccc(-c2coc3ccc(-c4nnc(C)o4)cc23)cc1", "note": "(centres unmarked)", "%Inh": 0},
      {"smiles": "COc1cc(Nc2nccc(N3CCC(NC(=O)C(C)c4ccc(Cl)cc4)C3)n2)cc(OC)c1OC", "note": "(centres unmarked) [GSK1379757]", "%Inh": 0},
      {"smiles": "COc1cc2ncn(-c3cc(OCc4ccncc4Br)c(C(N)=O)s3)c2cc1OC", "note": "[GW854278]", "%Inh": 0},
      {"smiles": "Cl.c1ccc(Cn2cnc3cc(Nc4ncnc5ccccc45)ccc32)cc1", "note": "[GW272142]", "%Inh": 0},
      {"smiles": "CCC(=O)c1c(-c2ccccc2)c2cc(Cl)ccc2c(=O)n1Cc1cc(C(=O)NC2CC2)n(C)n1", "%Inh": 0},
      {"smiles": "Nc1nccc2scc(-c3ccc4c(c3)CCN4C(=O)Cc3ccccc3)c12", "note": "[GSK2576924]", "%Inh": 27},
      {"smiles": "COc1ccc(-c2cc3c(C)nc(N)nc3n([C@H]3CC[C@H](O)CC3)c2=O)cn1", "%Inh": 0},
      {"smiles": "Nc1nc(-c2ccccc2F)c(-c2ccnc3ccccc23)s1", "note": "[GW560459]", "%Inh": 1},
      {"smiles": "COc1cccc(C2=C(N(C)c3ccccc3)C(=O)NC2=O)c1", "note": "[SB-334865]", "%Inh": 16},
      {"smiles": "CCn1c(-c2nonc2N)nc2ccccc21", "note": "[SB-693162/GW549034]", "%Inh": 13},
      {"smiles": "COc1cc2nccc(Nc3ccc(OCc4ccc(NC(C)=O)cc4)cc3)c2cc1OC.Cl", "note": "[GW440135]", "%Inh": 0},
      {"smiles": "Cc1ccc(Oc2ccc(Nc3ncnc4cc[nH]c34)cc2C)cn1", "%Inh": 0},
      {"smiles": "O=C(Nc1n[nH]c2cc(-c3ccccc3F)ccc12)C1CC1", "note": "[SB-733371]", "%Inh": 0},
      {"smiles": "O=C1NC(=O)C(c2ccccc2)=C1Nc1cccc(O)c1", "note": "[SB-390534]", "%Inh": 0},
      {"smiles": "COc1ccc(-c2cc3c(C)nc(N)nc3n([C@H]3CC[C@H](OCCO)CC3)c2=O)cn1", "%Inh": 0},
      {"smiles": "Cn1c(=O)c(F)c(Nc2ccc(I)cc2F)c2c(=O)n(OC[C@H](O)CO)cnc21", "%Inh": 20},
      {"smiles": "Nc1n[nH]c2ncc(-c3ccccc3)cc12", "note": "[SB-517081]", "%Inh": 22},
      {"smiles": "CCC(=O)c1c(-c2ccccc2)c2cc(Cl)ccc2c(=O)n1Cc1cc(S(C)(=O)=O)n(CC(N)=O)n1", "%Inh": 0},
      {"smiles": "Nc1ncnc2c1ncn2-c1ccc(Cl)cc1", "note": "[AH2635]", "%Inh": 0},
      {"smiles": "Cc1nnc(-c2ccc3ncn(-c4ccc(S(C)=O)cc4)c3c2)o1", "note": "(centres unmarked)", "%Inh": 9},
      {"smiles": "COc1cc2ncn(-c3cc(OCc4ccc(S(C)(=O)=O)cc4)c(C(N)=O)s3)c2cc1OC", "note": "[GW869979]", "%Inh": 0},
      {"smiles": "CCC(=O)c1c(-c2ccccc2)c2cc(Cl)ccc2c(=O)n1Cc1ccc(C(=O)O)cc1", "%Inh": 0}
    ]},
    {"tested_on": "DDR1", "conditions": "concentration: 1 μM, replicates: in singlicate; n = 1", "units": {"%Inh": "%"}, "values": [
      {"smiles": "CCc1nc(-c2cccc(C)c2)c(-c2ccncc2)s1", "%Inh": 30},
      {"smiles": "COc1cc(OC)cc(-c2cc3cnc(N)nc3nc2NC(=O)NC(C)(C)C)c1", "%Inh": 68},
      {"smiles": "Nc1ncnc2c1ncn2-c1cccc(F)c1", "note": "[SKF-97560]", "%Inh": 18},
      {"smiles": "COc1cc2ncn(-c3cc(OCc4ccncc4)c(C(N)=O)s3)c2cc1OC", "note": "[GSK336313]", "%Inh": 0},
      {"smiles": "Fc1cccc(CSc2nnc(-c3ccc4c(c3)CCO4)o2)c1", "%Inh": 0},
      {"smiles": "CCC(=O)c1c(-c2ccccc2)c2cc(Cl)ccc2c(=O)n1Cc1cc(S(C)(=O)=O)n(CCC(C)(C)O)n1", "%Inh": 14},
      {"smiles": "CCn1c(-c2ccoc2)nc2cnccc21", "note": "[SB-733887]", "%Inh": 27},
      {"smiles": "CCc1ccc(-c2ccc3c(c2)-c2nn(C)cc2S(=O)(=O)N3C)cc1", "%Inh": 0},
      {"smiles": "COc1ccc(-c2coc3ccc(-c4nnc(SCc5cccc(C#N)c5)o4)cc23)cc1", "%Inh": 0},
      {"smiles": "COC(=O)c1c(-c2ccccc2)c2cc(C)ccc2c(=O)n1Cc1ccccc1", "%Inh": 60},
      {"smiles": "Cl.NS(=O)(=O)c1cccc(Nc2cc(-c3ccc(F)cc3)n[nH]2)c1", "note": "[GW824645]", "%Inh": 0},
      {"smiles": "COC(=O)c1c(-c2ccccc2)c2cc(Br)ccc2c(=O)n1Cc1ccc(NC(=O)CCC(=O)O)cc1", "%Inh": 2},
      {"smiles": "COc1ccc(CNC(=O)NC2CCN(c3ccnc(Nc4ccc(F)cc4)n3)C2)cc1", "note": "(centres unmarked) [GSK1379706]", "%Inh": 8},
      {"smiles": "CCS(=O)(=O)c1ccc(OC)c(Nc2ncc(-c3ccc(F)cc3)o2)c1.Cl", "note": "[GW591947]", "%Inh": 0},
      {"smiles": "Cc1nn2c(=O)cc(N3CCOCC3)nc2n1Cc1cccc(Cl)c1Cl", "note": "[GSK2342769]", "%Inh": 25},
      {"smiles": "CCS(=O)c1ccc(-c2coc3ccc(-c4nnc(C)o4)cc23)cc1", "note": "(centres unmarked)", "%Inh": 0},
      {"smiles": "COc1cc(Nc2nccc(N3CCC(NC(=O)C(C)c4ccc(Cl)cc4)C3)n2)cc(OC)c1OC", "note": "(centres unmarked) [GSK1379757]", "%Inh": 0},
      {"smiles": "COc1cc2ncn(-c3cc(OCc4ccncc4Br)c(C(N)=O)s3)c2cc1OC", "note": "[GW854278]", "%Inh": 0},
      {"smiles": "Cl.c1ccc(Cn2cnc3cc(Nc4ncnc5ccccc45)ccc32)cc1", "note": "[GW272142]", "%Inh": 5},
      {"smiles": "CCC(=O)c1c(-c2ccccc2)c2cc(Cl)ccc2c(=O)n1Cc1cc(C(=O)NC2CC2)n(C)n1", "%Inh": 26},
      {"smiles": "Nc1nccc2scc(-c3ccc4c(c3)CCN4C(=O)Cc3ccccc3)c12", "note": "[GSK2576924]", "%Inh": 43},
      {"smiles": "COc1ccc(-c2cc3c(C)nc(N)nc3n([C@H]3CC[C@H](O)CC3)c2=O)cn1", "%Inh": 0},
      {"smiles": "Nc1nc(-c2ccccc2F)c(-c2ccnc3ccccc23)s1", "note": "[GW560459]", "%Inh": 7},
      {"smiles": "COc1cccc(C2=C(N(C)c3ccccc3)C(=O)NC2=O)c1", "note": "[SB-334865]", "%Inh": 0},
      {"smiles": "CCn1c(-c2nonc2N)nc2ccccc21", "note": "[SB-693162/GW549034]", "%Inh": 0},
      {"smiles": "COc1cc2nccc(Nc3ccc(OCc4ccc(NC(C)=O)cc4)cc3)c2cc1OC.Cl", "note": "[GW440135]", "%Inh": 0},
      {"smiles": "Cc1ccc(Oc2ccc(Nc3ncnc4cc[nH]c34)cc2C)cn1", "%Inh": 0},
      {"smiles": "O=C(Nc1n[nH]c2cc(-c3ccccc3F)ccc12)C1CC1", "note": "[SB-733371]", "%Inh": 0},
      {"smiles": "O=C1NC(=O)C(c2ccccc2)=C1Nc1cccc(O)c1", "note": "[SB-390534]", "%Inh": 0},
      {"smiles": "COc1ccc(-c2cc3c(C)nc(N)nc3n([C@H]3CC[C@H](OCCO)CC3)c2=O)cn1", "%Inh": 0},
      {"smiles": "Cn1c(=O)c(F)c(Nc2ccc(I)cc2F)c2c(=O)n(OC[C@H](O)CO)cnc21", "%Inh": 0},
      {"smiles": "Nc1n[nH]c2ncc(-c3ccccc3)cc12", "note": "[SB-517081]", "%Inh": 0},
      {"smiles": "CCC(=O)c1c(-c2ccccc2)c2cc(Cl)ccc2c(=O)n1Cc1cc(S(C)(=O)=O)n(CC(N)=O)n1", "%Inh": 0},
      {"smiles": "Nc1ncnc2c1ncn2-c1ccc(Cl)cc1", "note": "[AH2635]", "%Inh": 0},
      {"smiles": "Cc1nnc(-c2ccc3ncn(-c4ccc(S(C)=O)cc4)c3c2)o1", "note": "(centres unmarked)", "%Inh": 0},
      {"smiles": "COc1cc2ncn(-c3cc(OCc4ccc(S(C)(=O)=O)cc4)c(C(N)=O)s3)c2cc1OC", "note": "[GW869979]", "%Inh": 20},
      {"smiles": "CCC(=O)c1c(-c2ccccc2)c2cc(Cl)ccc2c(=O)n1Cc1ccc(C(=O)O)cc1", "%Inh": 24}
    ]}
  ]
}
